# Bioassay records (PubChem BioAssay)
# MARV entry inh = blocks Marburg virus binding to or entry into cells; Marburg virus pseudotyped entry inhibition, cell reporter; Potency, µM (doses to about 37.8 µM), for inactives: at the highest dose activity change, negative = inhibition, actives largely listed as inhibitors; 300,000 compounds, 1.8% hits; calls by dose curve; tested in HEK293 cells
# HCV inh = HCV inhibition. Potency, µM (series often up to 41.8 µM), without a hit: top-dose activity change, negative = inhibition, usual class: inhibitors. 340,000 compounds, 3.4% hits. AID 651820. Huh7.5.1 HCVcc-Cre infection, luciferase reporter, 44 h
#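 Infectious HCVcc-Cre (~0.5 moi) was added to cells just after compound, with cells seeded 4 h earlier at 1,000 per well. Luciferase activity after 44 h culture reported infection; substrate was incubated 15 min at room temperature before reading.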
# RE007 growth inh = less growth of the S. pombe RE007 Vpr strain. Potency, µM (highest dose often 92.2 µM), for inactives: top-dose activity change, negative = less growth, actives largely listed as inhibitors. 360,000 compounds, 0.21% hits. S. pombe RE007 Vpr strain, BacTiter-Glo ATP luminescence, 24 h; active means well fitted falling curve with a large enough effect; inconclusive means small, poorly fitted or top-dose-only effect; inactive means no such curve, though single readings can be large or run the other way; further: nearly all actives have a fitted effect of over 50% in size
#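 Fission yeast strain RE007, carrying one chromosomally integrated HIV-1 vpr copy, was seeded at OD 0.01 in PMG+AL medium with 23 nL pinned compound. After 24 h at 30 °C and 99% humidity, viability was read by BacTiter-Glo luminescence.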
# FMDV antiviral = blocks foot and mouth disease virus. Potency, µM (highest dose often 57.9 µM), inactives show at the top dose activity change, negative = inhibition, usual class: inhibitors. 410,000 compounds, 1.2% hits. FMDV antiviral cell-based qHTS; calls by dose curve; tested in HEK293T cells; further: read-out not given here; nearly all actives have a fitted effect of over 45% in size
# Lassa entry inh = blocks Lassa virus binding to or entry into cells. Lassa virus pseudotype entry inhibition, cell reporter. 300,000 compounds, 1.2% hits. Potency, µM (series often up to 37.9 µM), inactives show at the top dose activity change, negative = inhibition, usual class: inhibitors; calls by dose curve; tested in HEK293 cells; further: nearly all actives have a fitted effect of over 50% in size
# Sm TGR block = blocks Schistosoma mansoni thioredoxin glutathione reductase; Q962Y6; purified TGR, DTNB reduction, TNB absorbance 405 nm; Potency, µM (highest dose often 114 µM), for the others: at the highest dose activity change, negative = inhibition, hits mostly inhibitors; 360,000 compounds, 3% hits; further: nearly all actives have a fitted effect of over 60% in size
#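 First, TGR (20 nM dispensed) and NADPH were mixed with compound. Second, a 15 min room-temperature incubation followed. Third, further NADPH and then DTNB were added to start the reaction. Finally, TNB absorbance was monitored kinetically.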
# The depositor's hits bear a star; ? = inconclusive; . = no result given; [ ] = another dose, or the depositor's remark. This is a sample that favours compounds with a hit; in the whole collection about 7.2% have one here. Unless noted, the call rests on the fitted dose curve; in most records, active means well fitted curve in the direction sought with a large enough effect; inconclusive means small, poorly fitted or top-dose-only effect, or another doubt; inactive means no such curve, though single readings can be large; an effect the other way counts as inactive or inconclusive. On the % scale 0 is the no-effect control and ±100 the full control effect; potency means the concentration at half of the fitted maximal effect.
SMILES,MARV entry inh,HCV inh,RE007 growth inh,FMDV antiviral,Lassa entry inh,Sm TGR block
O=C1C2CCCN2C(c2cccs2)N1c1ccc(Cl)cc1 (configuration not stated),?,1%,-15%,13%,7.3µM*,-13%
C[C@H]1CC[C@]2(NC1)O[C@H]1C[C@H]3[C@@H]4CC[C@H]5C[C@@H](O[C@@H]6O[C@H](CO)[C@H](O[C@@H]7O[C@H](CO)[C@@H](O)[C@H](O[C@@H]8OC[C@@H](O)[C@H](O)[C@H]8O)[C@H]7O[C@@H]7O[C@H](CO)[C@@H](O)[C@H](O)[C@H]7O)[C@H](O)[C@H]6O)CC[C@]5(C)[C@H]4CC[C@]3(C)[C@H]1[C@@H]2C,.,.,.,25µM*,.,.
CCOc1ccc(C(O)(c2ccccc2OC)C(CN2CCCC2)c2ccccc2)cc1 (configuration not stated),.,-10%,4%,?,.,-2%
C[C@H](CO)N1C[C@H](C)[C@@H](CN(C)C)Oc2c(NC(=O)Cc3ccccc3)cccc2C1=O,.,0.56µM*,7%,27%,.,.
COC(=O)C1(C)C2CC(C)C(c3ccccc32)N1C(=O)C(F)(F)F (configuration not stated),-9%[14.2 µM],.,.,.,?,.
COCCNc1nc(C)cc(-c2cc(-c3ccc(Cl)cc3)on2)n1,.,-12%,6%,-2%,.,5%
COC(=O)c1c(-c2ccc3ccccc3c2)csc1NC(=O)Cc1ccc(OC)c(OC)c1,?,?,8%,10µM*,?,10%
O=C(c1cccc(F)c1)N1CCC[C@@]2(CCN(C(c3ccccc3)c3ccccc3)C2)C1,.,.,.,-2%,.,.
CC(C)CC(=O)Nc1nc(-c2ccc(S(=O)(=O)N3CCOCC3)cc2)cs1,-10%,?,-17%,22µM*,?,2%
O=C(/C=C/c1ccc(Br)o1)NC(c1ccccc1)c1ccccc1,0%,-14%,14%,-10%,?,45µM*
COc1ccc(C2=Nn3c(nnc3-c3ccccc3Cl)SC2)cc1OC1CCCC1,.,.,.,32µM*,.,.
CCN1CCN(C(=O)c2ccc3c(=O)n(Cc4ccccc4OC)c(=S)[nH]c3c2)CC1,2%,11µM*,-2%,-24%,0%,8%
O=C(Nc1cccc(S(=O)(=O)N2CCCCC2)c1)c1ccc2c(=O)n3c(nc2c1)CCCCC3,3.2µM*,6.3µM*,24%,3.2µM*,?,-3%
CN(C)c1ccc(NC(=O)/C=C/c2c(Cl)cccc2Cl)cc1,?,?,-13%,22%,?,1%
COc1ccc(C2CC(c3ccc(Br)cc3)=NN2C(=O)CN2CCCC2)cc1 (configuration not stated),?,10µM*,22%,-23%,?,6%
COc1ccc(C)cc1NS(=O)(=O)c1ccc(NC(=O)CN(c2cc([N+](=O)[O-])ccc2C)S(C)(=O)=O)cc1,3.7µM*,10µM*,2%,-13%,?,-8%
COc1cccc(CN2C(=O)c3cccc(N)c3C2=O)c1,10%,25%,5%,-13%,-7%,1%
Fc1cccc(F)c1-n1c(CN2CCCCC2)csc1=S,6.3µM*,?,15%,-25%,-13%[46.1 µM],-7%
CC(=NNC(=S)N1CC2CCC(CC2)C1)c1ccncn1,?,0.32µM*,?,0%,0.32µM*,.
CCN(Cc1ccccc1)S(=O)(=O)c1ccc(C(=O)N2CCN(c3nc4ccccc4s3)CC2)cc1,?,10µM*,1%,10µM*,0%,1%
Cc1cc2c(n1-c1ccc(C(=O)NCc3ccccc3Cl)cc1)CCCC2,.,.,.,-8%,?,?
O=C(O)COc1ccc2c(c1)O/C(=C\c1cccs1)C2=O,20%[46.1 µM],-17%,-11%,12%,4%,10%
CCN=c1scc(-c2ccc(F)cc2)n1/N=C/c1ccccn1,?,-12%,5%,-14%,?,14%
COC(=O)c1c(N)sc(C(=O)NCCc2ccccc2)c1C,5µM*,?,12%,6.3µM*,?,-7%
CC(OC(=O)c1cc(Br)ccc1O)C(=O)NC1(C#N)CCCCC1 (configuration not stated),3%,?,-25%,12%,-19%[46.1 µM],16%
SMILES,MARV entry inh,HCV inh,RE007 growth inh,FMDV antiviral,Lassa entry inh,Sm TGR block
O=C(CCCN1C(=O)/C(=C/c2cccc(Br)c2)SC1=S)Nc1ccccn1,?,11µM*,-5%,0%,-10%,-7%
COc1ccc(OC)c(CN2C[C@H](Sc3ccc(F)cc3)C[C@H]2C(=O)N(C)C)c1,.,.,.,-7%,.,.
Cc1nc2ccc(NC(=O)N(C)c3ccccc3)cc2s1,27%[46.1 µM],16%,-2%,-2%,?,0%
CCOc1cc(/C=C(/C#N)C(=O)Nc2ccc(O)cc2)cc(Br)c1O,?,-24%,7%,-13%,?,?
CC(=O)c1ccc(N2CCN(S(=O)(=O)c3ccc4c5c3CC(=O)N5CC(C)S4)CC2)cc1 (configuration not stated),.,?,1%,14µM*,.,?
Cc1ccc(C)c(NC(=O)CSc2ccc(-c3ccco3)nn2)c1,8%,0%,22%,-16%,19%,13µM*
CN1C2CCC1/C(=C/c1ccccn1)C(=O)/C2=C\c1ccccn1,1.3µM*,3.5µM*,?,4µM*,2.3µM*,-25%
Cc1ccc(C(C)C)c(OCC(=O)Nc2ccc3c(c2)nc(CCNC(=O)c2ccco2)n3C)c1,12%[46.1 µM],.,.,-17%,19%[46.1 µM],-6%
Cc1oc(-c2ccc(Cl)cc2)cc1C(=O)NC1CCN(Cc2ccccc2)CC1,?,?,-16%,?,?,13%
Cc1ccc(S(=O)(=O)/N=C2/C=C(Sc3ncn[nH]3)C(=O)c3ccccc32)cc1,?,4µM*,?,-25%,2.9µM*,0.32µM*
Cc1ccccc1-c1nn(-c2ccc(F)cc2F)cc1CNCCN(C)C,-7%[46.1 µM],-16%,-22%,-3%,7%,-1%
CCC(CO)Oc1cc(NCc2ccc(C(C)(C)C)cc2)c2ncn(C(C)C)c2c1 (configuration not stated),.,7.9µM*,-9%,-20%,.,.
CCOc1ccc(OCc2ccc(C(=O)O)o2)cc1,?,2%,18%,8.9µM*,?,-22%
CCOc1ccc(NC(=O)c2sc3nc4c(c(-c5ccc(OC)cc5)c3c2N)C(=O)CC(C)(C)C4)cc1,11%[46.1 µM],.,.,1%,-20%[46.1 µM],-2%
COc1cc(CNC2CCCC2)cc(Cl)c1OCc1ccccc1F,?,10µM*,-3%,.,?,-11%
C=C1C(O)[C@@H]2O[C@]3(CC[C@H](/C=C/C(C)[C@@H]4CC(C)=CC5(O[C@H](C[C@@](C)(O)C(=O)O)CCC5O)O4)O3)CC[C@H]2O[C@@H]1C(O)CC(C)[C@H]1OC2(CCCCO2)CCC1C (some centres not stated),.,?,?,1µM*,.,.
CCOc1ccc(CCNC(=O)c2ccc(CSCc3ccccc3C)o2)cc1OCC,.,.,.,0%,2%[46.1 µM],5%
CSc1nc(-c2ccc(Cl)cc2)c(C#N)c(=O)[nH]1,12%[46.1 µM],4%,0%,-13%,-17%,.
CCC1CCCCN1S(=O)(=O)c1ccc(C(=O)Nc2nnc(-c3ccccc3Cl)o2)cc1 (configuration not stated),?,?,5%,-3%,?,9%
CC(C)C1Cc2[nH]c(=S)[nH]c(=O)c2C(c2ccc(F)cc2)O1 (configuration not stated),.,.,14%,-18%,.,.
Cc1onc(-c2ccccc2)c1C(=O)Nc1sc2c(c1C#N)CCC2,4.6µM*,?,-17%,?,?,-22%
CCC1C(=O)NCCN1Cc1ccc2c(c1)CN(Cc1ccc(OC)cc1OC)CCO2 (configuration not stated),.,.,.,-9%,.,.
CS(=O)(=O)N(CC(=O)NCc1ccccc1)Cc1ccc(Cl)cc1,-5%,13%,-10%,-6%,5%,2%
Cc1ccc(-n2c(=O)c3c4c(sc3n(Cc3cccc(Cl)c3)c2=O)CCC4)cc1C,-8%[46.1 µM],.,.,-7%,16%[46.1 µM],0%
